# In the library only some 1.2% were active in any assay of this set; here they are far more common.
# ugtP null kill: growth inhibition of S. aureus ugtP deletion strain; AID 1259309; growth inhibition, % (test concentration not listed); hit rate 0.54% among 330,000; S. aureus RN4220 ugtP deletion, OD600 growth, 16 h; in the data active = growth inhibition above about 68%;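 note: plate controls were untreated wells for no effect and antibiotic for full effect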
# PfHsp40 rescue: rescue of PfHsp40-mediated yeast toxicity; S. cerevisiae expressing PfHsp40, growth rescue, ATP luminescence; growth rescue, % at 12.5 µM; hit rate 0.68% among 340,000; AID 504582; in the data active = growth rescue above about 28%, passing the limit was not always enough;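 note: yeast W303a lacking pdr1 and pdr3 grown in galactose medium; growth measured after three days at 30 °C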
# Sa RN4220 lethal: S. aureus RN4220 growth inhibition. OD600, 16 h. inhibition, % (test concentration not listed). hit rate 0.33% among 330,000. AID 1259311; in the data active = inhibition above about 85%;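 note: plate controls were untreated cells for no effect and reference antibiotic for full effect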
# TcdB GH inh: inhibitors of Clostridioides difficile toxin B glycohydrolase. P18177. TcdB glycohydrolase enzymatic assay, plate reader. inhibition, % at 9.99 µM. hit rate 0.24% among 350,000. AID 652162; in the data active = inhibition above about 10%
# Target sequence (P18177 whole entry, looked up): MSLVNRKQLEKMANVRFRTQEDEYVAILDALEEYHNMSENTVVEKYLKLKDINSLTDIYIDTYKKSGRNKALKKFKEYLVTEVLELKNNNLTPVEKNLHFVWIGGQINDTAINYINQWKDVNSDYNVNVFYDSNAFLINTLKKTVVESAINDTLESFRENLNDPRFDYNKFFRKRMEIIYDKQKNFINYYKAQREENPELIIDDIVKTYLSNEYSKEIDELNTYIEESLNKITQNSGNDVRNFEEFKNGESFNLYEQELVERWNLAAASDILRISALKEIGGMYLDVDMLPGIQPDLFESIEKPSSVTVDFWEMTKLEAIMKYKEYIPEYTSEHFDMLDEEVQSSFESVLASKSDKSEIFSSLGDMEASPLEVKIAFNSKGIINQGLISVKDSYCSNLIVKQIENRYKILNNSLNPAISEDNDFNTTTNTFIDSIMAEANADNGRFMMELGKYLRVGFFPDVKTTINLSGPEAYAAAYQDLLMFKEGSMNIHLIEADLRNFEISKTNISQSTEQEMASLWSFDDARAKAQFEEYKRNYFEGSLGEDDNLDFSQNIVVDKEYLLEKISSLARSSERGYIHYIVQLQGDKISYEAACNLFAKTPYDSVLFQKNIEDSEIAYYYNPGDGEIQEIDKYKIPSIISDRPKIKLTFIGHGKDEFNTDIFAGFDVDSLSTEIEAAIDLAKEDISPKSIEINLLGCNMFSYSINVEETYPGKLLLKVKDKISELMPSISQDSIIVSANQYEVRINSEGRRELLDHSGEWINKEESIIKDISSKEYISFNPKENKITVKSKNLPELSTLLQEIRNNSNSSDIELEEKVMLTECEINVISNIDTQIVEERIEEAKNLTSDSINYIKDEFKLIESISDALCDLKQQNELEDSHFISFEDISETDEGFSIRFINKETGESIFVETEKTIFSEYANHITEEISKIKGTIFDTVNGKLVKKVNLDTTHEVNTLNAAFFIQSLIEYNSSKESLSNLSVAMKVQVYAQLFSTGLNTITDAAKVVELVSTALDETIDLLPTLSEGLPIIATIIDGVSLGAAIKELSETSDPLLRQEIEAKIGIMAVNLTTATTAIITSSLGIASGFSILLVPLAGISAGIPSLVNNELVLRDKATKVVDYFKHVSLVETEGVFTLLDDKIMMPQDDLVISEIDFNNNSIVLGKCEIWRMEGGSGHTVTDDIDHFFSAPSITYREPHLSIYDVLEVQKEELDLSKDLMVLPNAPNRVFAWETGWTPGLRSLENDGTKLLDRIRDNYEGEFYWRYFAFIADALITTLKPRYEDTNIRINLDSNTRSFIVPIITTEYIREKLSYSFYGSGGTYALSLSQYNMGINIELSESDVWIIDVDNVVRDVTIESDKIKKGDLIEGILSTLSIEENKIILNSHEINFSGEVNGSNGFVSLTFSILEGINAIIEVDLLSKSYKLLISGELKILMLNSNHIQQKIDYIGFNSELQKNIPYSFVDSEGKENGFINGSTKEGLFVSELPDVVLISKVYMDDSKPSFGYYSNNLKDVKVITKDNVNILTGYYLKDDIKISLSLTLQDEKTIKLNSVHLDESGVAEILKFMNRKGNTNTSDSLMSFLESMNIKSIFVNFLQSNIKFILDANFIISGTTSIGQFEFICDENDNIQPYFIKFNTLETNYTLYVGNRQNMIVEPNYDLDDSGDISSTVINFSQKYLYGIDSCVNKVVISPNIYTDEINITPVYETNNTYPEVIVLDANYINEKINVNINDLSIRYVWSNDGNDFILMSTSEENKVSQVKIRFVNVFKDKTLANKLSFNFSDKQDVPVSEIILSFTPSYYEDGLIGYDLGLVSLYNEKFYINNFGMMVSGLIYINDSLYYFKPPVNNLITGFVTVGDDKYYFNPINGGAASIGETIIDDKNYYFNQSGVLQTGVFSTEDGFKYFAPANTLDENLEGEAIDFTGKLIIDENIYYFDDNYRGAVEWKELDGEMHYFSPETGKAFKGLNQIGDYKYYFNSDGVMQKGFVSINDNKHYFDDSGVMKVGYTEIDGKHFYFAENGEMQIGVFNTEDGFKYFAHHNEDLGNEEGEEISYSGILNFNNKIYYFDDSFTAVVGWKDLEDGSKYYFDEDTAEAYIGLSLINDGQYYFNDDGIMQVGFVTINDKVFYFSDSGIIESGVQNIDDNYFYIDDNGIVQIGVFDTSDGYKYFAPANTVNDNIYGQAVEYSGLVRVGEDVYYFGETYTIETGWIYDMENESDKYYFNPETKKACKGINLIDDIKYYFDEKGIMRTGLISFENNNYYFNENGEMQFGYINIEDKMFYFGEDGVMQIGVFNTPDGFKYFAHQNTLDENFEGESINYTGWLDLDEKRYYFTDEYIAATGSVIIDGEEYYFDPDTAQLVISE
# PrP 5UTR inh: suppresses PrP 5' UTR mRNA reporter expression; cell-based PrP 5' UTR mRNA reporter, plate reader; inhibition, % (test concentration not listed); hit rate 0.35% among 340,000; AID 488862; in the data active = inhibition above about 52%; note: 0 = median of the neutral control wells
# * = called active by the depositor; · = no result given; ! = not active in a repeat.
SMILES,ugtP null kill,PfHsp40 rescue,Sa RN4220 lethal,TcdB GH inh,PrP 5UTR inh
Nc1cc2c(cc1[N+](=O)[O-])-c1ccccc1C2=NO,·,73*,·,2,-19
CC(C)Oc1ccc(C(CC(=O)NCCCN(C)C)c2ccc(F)cc2)cc1 (stereo not drawn),-1,0,2,1,-19
COc1ccc(S(=O)(=O)Nc2cccc3c2O[C@H](CN(C)Cc2ccc(C(=O)Nc4ccccc4N)cc2)[C@H](C)CN([C@@H](C)CO)C3=O)cc1,·,·,·,0,·
O=C(O)c1ccccc1C(=O)c1ccc2c(c1)N(Cc1cccc(F)c1)C(=O)CO2,-2,-1,7,21*,-3
COc1cccc(N2CCN(c3nc(-c4ccccc4C)cc(=O)[nH]3)CC2)c1,-5,108*,0,0,-3
C[C@@H]1CN([C@H](C)CO)C(=O)c2cc(NS(=O)(=O)c3cn(C)cn3)ccc2O[C@@H]1CN(C)S(C)(=O)=O,-5,0,-10,0,-29
COc1cc(C(=O)NCC(c2cccs2)N2CCOCC2)cc(Br)c1OCc1ccccc1 (stereo not drawn),12,132*,8,1,1
C#CCOCCOCCOCCNc1nc(N2CCN(C(=O)CCCCCCCCCCNC(=O)Cn3cc(CCCCCN)nn3)CC2)nc(N2CCN(C(=O)CCCCCCCCCCNC(=O)Cn3cc(C[C@@H](C)O)nn3)CC2)n1,·,38*,·,2,-19
CC(=O)N1CCN(C(=S)c2ccc(Cl)cc2)CC1,2,-1,-6,·,-25
Cc1cc(C(=O)CSc2nc(N)cc(=O)[nH]2)c(C)n1CC1CCCO1 (stereo not drawn),-3,-1,2,12*,-17
COC(=O)c1c(CC[C@@H](CO)NC(=O)N[C@H](Cc2ccccc2)Cn2cc(-c3ccccc3N)nn2)oc(C(C)=O)c1C(=O)OC,·,·,·,1,·
COc1ccc(C(=O)NC(=S)NNC(=O)[C@H]2C[C@@H]2c2ccccc2)cc1OC,4,66*,30,2,-4
CCCCCCCCCC(=O)NNC(=O)c1c(O)c2ccccc2n(CCC)c1=O,90*,2,76,1,-23
Cc1noc(C)c1NC(=O)N(C)C[C@@H]1Oc2ccc(NS(=O)(=O)c3ccccc3)cc2C(=O)N([C@@H](C)CO)C[C@@H]1C,·,·,·,0,·
Cn1c(CC(=O)NC(C)(C)CO)c(Sc2ccccc2)c2ccccc21,11,1,-1,-1,-12
CCCN1C[C@@H](C)[C@@H](OC)CN(C)C(=O)c2cc(NC(=O)c3cnccn3)ccc2OC[C@H]1C,·,·,·,0,·
COc1ccc2nc(NN=C(C)c3ccccn3)cc(C)c2c1,·,784*,·,1,-15
CC(=NNC(=S)NCc1ccccc1)c1cccc(Br)c1,3,·,6,·,·
CC(C)Cn1c(=O)c(C(=O)Nc2ccccc2S(N)(=O)=O)c(O)c2ccccc21,62,0,82,1,-8
COCC#Cc1ccc([C@@H]2[C@H]3CN(C(=O)C4CCC4)CC(=O)N3[C@H]2CO)cc1,·,·,·,0,·
CN(C)c1nc(NN=Cc2ccccc2O)nc(Nc2ccc(F)cc2)n1,100*,·,100*,·,·
Cc1cccc(OCCOC(=O)C2CCN(S(=O)(=O)c3cccs3)CC2)c1,2,102*,2,·,-6
Cc1noc(C)c1NC(=O)Nc1ccc2c(c1)C(=O)N([C@H](C)CO)C[C@H](C)[C@@H](CN(C)C(=O)NC1CCCCC1)OCCCC[C@@H](C)O2,·,·,·,-3,·
CCN(CC)c1ccc(/C=N/Nc2nc3ccccc3[nH]2)c(O)c1,·,158*,·,·,-4
O=C(O)c1ccc(C=Nn2c(C3CCCCC3)n[nH]c2=S)cc1,0,·,0,·,·
SMILES,ugtP null kill,PfHsp40 rescue,Sa RN4220 lethal,TcdB GH inh,PrP 5UTR inh
CCCS(=O)(=O)NC(=O)C1(C)CCN(C(=O)c2cccc3ccccc23)C1 (stereo not drawn),·,·,·,2,·
O=S(=O)(Nc1cccc(-c2nc3cccnc3s2)c1)c1ccc2c(c1)OCCO2,93*,0,8,2,12
O=C(C[C@@H]1CC[C@@H]2[C@H](COC[C@@H](O)CN2C(=O)Nc2ccccc2)O1)NCc1ccncn1,·,·,·,1,·
Cc1ccc(S(=O)(=O)N(C)C[C@@H]2OCCCC[C@@H](C)Oc3ccc(NC(=O)Nc4ccccc4)cc3C(=O)N([C@H](C)CO)C[C@H]2C)cc1,·,·,·,0,·
O=C(/C=C/c1cccc(C(F)(F)F)c1)Nc1cccc(C(F)(F)F)c1,100*,83*,100*,·,-8
CN1CC2C3C(=O)N(Cc4ccccc4)C(=O)C3[C@](C)(C1=O)N2C(=O)c1ccc(F)cc1 (stereo partly drawn),-3,·,9,·,·
O=S(=O)(c1ccccc1)c1cnn(-c2ccccc2)c1-c1ccc(F)cc1,9,49*,11,·,-11
CC(C)c1ccc(-n2c(-c3ccccc3)c[n+]3c2CCc2ccccc2-3)cc1,100*,4,96*,1,-8
CCCCCCCCCCCCN1CC(=CC(=O)OCC)c2ccccc2S1(=O)=O,22,·,-4,·,·
Cc1cc(C)n(-c2nc(-c3cccc(Cl)c3)cs2)n1,88*,0,0,·,-63
O=[N+]([O-])c1c(Nc2ccccc2O)cc(Cl)c2nonc12,87,-2,98*,1,-23
Cc1c(NC(=S)NN=C/C=C/c2ccc([N+](=O)[O-])cc2)c(=O)n(-c2ccccc2)n1C,88*,·,1,·,·
CCN1C(=O)C2C(c3ccc(-c4ccc(OC)cc4)c(OC)c3)N3CCCC[C@@]3(C(=O)OC)C2C1=O (stereo partly drawn),10,·,0,·,·
COc1ccc(Cl)cc1C(=O)NN=C1CCCC1,14,82*,6,-2,-14
Cc1cc(C)c(C(=O)CC(=O)c2cccnc2)c(C)c1,6,286*,11,1,7
CC1(C)SC2C(NC(=O)C(N)c3ccccc3)C(=O)N2C1C(=O)OC1OC(=O)c2ccccc21 (stereo not drawn),101*,·,100*,·,·
O=C(C[n+]1cc(-c2ccccc2)n2c1CCCCC2)c1ccc(Cl)cc1,-14,1,-3,2,-12
COC(=O)c1cnc(NNC(=O)c2ccc([N+](=O)[O-])cc2)nc1C(F)(F)F,6,63*,7,0,-17
CC(C)(C)C(O)C(Oc1ccc(Cl)cc1)n1cncn1 (stereo not drawn),-7,141*,5,0,-10
CN(C)c1ccc(/C=C/C=C/c2sc3ccccc3[n+]2C)cc1,·,126*,·,5,-28
Nc1nonc1C(=O)N/N=C/c1cc(Br)ccc1O,·,168*,·,-14,4
CCCCC(CC)c1nnc(NC(=O)c2cccs2)s1 (stereo not drawn),-23,264*,-1,2,-14
CCCCOP(=O)(OCCCC)C(C#N)=C(C)O,4,·,5,·,·
CCn1c(COc2cccc3ccccc23)nnc1SCC(=O)OC1CCCCC1,99*,7,99*,-1,-10
O=C(c1ccc2c(c1)OCO2)N1C[C@@H]2[C@H](c3ccccc31)[C@@H](CO)N2Cc1ccccc1Cl,·,·,·,-1,·
CCc1ccc(-c2csc3[n+]2CCN3C(C)=O)cc1,0,93*,3,1,-21
CCCOc1ccc(C(=O)NNC(=S)NC(C)=O)cc1,29,52*,60,·,5
COC(=O)c1c(NS(=O)(=O)c2ccc3ccccc3c2)sc2c1CCCC2,78,0,87*,·,-17
COc1cc(SSc2cc(OC)cc([N+](=O)[O-])c2N)c(N)c([N+](=O)[O-])c1,87*,-1,38,-8,-16
